The record followed here is PubChem BioAssay (NCI).

This is part of a sample that, as a whole, favours compounds with a hit. Of some 83,000 tested, about 20% had one in any assay.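 Interpretation: 100, growth as untreated; towards 0, rising growth inhibition; 0, no net growth; 0 to -100, cell death. Compounds scoring below 10 were considered active.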 Values without a mark were called inactive. Active and inactive are the calls of the source.

Among the test systems are SR leukemia; RPMI-8226 leukemia; OVCAR-8 ovarian; OVCAR-5 ovarian; OVCAR-4 ovarian; SK-OV-3 ovarian; IGROV1 ovarian; OVCAR-3 ovarian; HS 578T breast; NCI/ADR-RES ovarian; T-47D breast; BT-549 breast; MDA-MB-435 melanoma; SW-620 colon; MCF7 breast; HCT-116 colon; HCC-2998 colon; KM12 colon; MDA-MB-468 breast.
Assay in all cases: NCI-60 one-dose screen, 48 h (100 = growth as untreated, 0 = no growth, -100 = all killed)
Details in all cases: 10 µM unless noted

For `Cc1cccc(-c2nc(Nc3ccc(C)c(S(N)(=O)=O)c3)c3ccccc3n2)c1`, the growth in the experiment with SR leukemia is 9.02% (active); in the experiment with RPMI-8226 leukemia it was 12.9%; with OVCAR-8 ovarian, 32.8%; in the experiment with OVCAR-5 ovarian it was 47.6%; with OVCAR-4 ovarian it was 44.7%; with SK-OV-3 ovarian it was 103%. Also, the growth in the experiment with IGROV1 ovarian was 42.9%; in the experiment with OVCAR-3 ovarian, 39.3%; with HS 578T breast, 53.4%; in the experiment with NCI/ADR-RES ovarian it was 18.7%; with T-47D breast, 29.1%; with BT-549 breast it was 75.6%. Besides, the growth in the experiment on MDA-MB-435 melanoma was 34.9%; in the experiment with SW-620 colon it was 23.7%; in the experiment on MCF7 breast, 1.69% (active); in the experiment on HCT-116 colon, 25.3%; in the experiment with HCC-2998 colon it was -63.7% (active); in the experiment on KM12 colon it was -24.8% (active). In the experiment with MDA-MB-468 breast, the growth was 13.4%.

With `COc1cc2c(c(OC)c1OC)C(=O)CC(c1cccc(NC(=O)c3cc(NC(=O)[C@H](CO)NC(=O)OC(C)(C)C)ccc3Cl)c1)O2` (some centres not stated), the growth was 19.4% in the experiment with SR leukemia; 17.9% with RPMI-8226 leukemia; 21.9% with OVCAR-8 ovarian; 86.8% in the experiment with OVCAR-5 ovarian; 47.9% in the experiment on OVCAR-4 ovarian; 81.7% in the experiment with SK-OV-3 ovarian. Moreover, the growth in the experiment with IGROV1 ovarian is 36.8%; in the experiment on OVCAR-3 ovarian it was 27.4%; in the experiment on HS 578T breast it was 28.7%; in the experiment on NCI/ADR-RES ovarian it was 76.4%; in the experiment on T-47D breast, 13.5%; with BT-549 breast, -3.14% (active). Further, the growth in the experiment with MDA-MB-435 melanoma is 10.1%; in the experiment on SW-620 colon, 44%; with MCF7 breast, 12.2%; in the experiment on HCT-116 colon, 14.4%; in the experiment on HCC-2998 colon, 73%; in the experiment on KM12 colon, 14.5%. In the experiment on MDA-MB-468 breast, the growth is 19.8%.

Regarding `CC(C)C(C(=O)O)n1c(O)c(/C=C2/C=c3cc4c(cc3=NC2=O)OCO4)sc1=S` (configuration not stated), the growth with SR leukemia was 90.5%; in the experiment with RPMI-8226 leukemia, 109%; with OVCAR-8 ovarian it was 105%; in the experiment with OVCAR-5 ovarian, 110%; with OVCAR-4 ovarian, 108%; in the experiment with SK-OV-3 ovarian it was 129%. Further, the growth with IGROV1 ovarian is 109%; with OVCAR-3 ovarian it was 107%; in the experiment with HS 578T breast, 99.8%; in the experiment on NCI/ADR-RES ovarian it was 98.2%; in the experiment on T-47D breast, 103%; with BT-549 breast, 111%. The growth is 107% with MDA-MB-435 melanoma; 108% in the experiment with SW-620 colon; 90.4% in the experiment with MCF7 breast; 108% in the experiment on HCT-116 colon; 110% with HCC-2998 colon; 103% in the experiment with KM12 colon. Also, in the experiment with MDA-MB-468 breast, the growth is 101%.

For `N/N=C(\N)c1c(N)nc(=S)[nH]c1-c1ccc(Cl)cc1Cl`, the growth in the experiment with SR leukemia is 97.3%; in the experiment with RPMI-8226 leukemia, 109%; in the experiment with OVCAR-8 ovarian, 110%; in the experiment with OVCAR-5 ovarian it was 108%; with OVCAR-4 ovarian it was 105%; in the experiment with SK-OV-3 ovarian it was 86.7%. Further, the growth was 106% with IGROV1 ovarian; 109% with OVCAR-3 ovarian; 100% in the experiment on HS 578T breast; 114% in the experiment on NCI/ADR-RES ovarian; 92.6% in the experiment on T-47D breast; 100% with BT-549 breast. The growth with MDA-MB-435 melanoma was 111%; with SW-620 colon, 106%; in the experiment on MCF7 breast it was 95.6%; in the experiment on HCT-116 colon it was 113%; with HCC-2998 colon, 103%; in the experiment with KM12 colon, 105%. In addition, in the experiment with MDA-MB-468 breast, the growth is 110%.

As to `C=CC(=O)Nc1ccc(C)c(Oc2ccc(Cl)cc2)c1`, the growth in the experiment on SR leukemia was 24.3%; in the experiment with RPMI-8226 leukemia, 23.8%; in the experiment on OVCAR-8 ovarian, 38.5%; in the experiment on OVCAR-5 ovarian, 64.8%; in the experiment with OVCAR-4 ovarian, 56.2%; with SK-OV-3 ovarian, 77.4%. Further, the growth in the experiment on IGROV1 ovarian is 46.4%; with OVCAR-3 ovarian, 36.6%; with HS 578T breast, 51.8%; in the experiment with NCI/ADR-RES ovarian it was 37.3%; in the experiment with T-47D breast, 41.8%; with BT-549 breast, 22.8%. For the same compound, the growth in the experiment on MDA-MB-435 melanoma is 43.9%; in the experiment on SW-620 colon, 43.8%; in the experiment with MCF7 breast, 36.8%; in the experiment on HCT-116 colon, 52.1%; in the experiment with HCC-2998 colon, 58.4%; in the experiment with KM12 colon, 47.2%. The growth with MDA-MB-468 breast is 10.2%.

Take `Cc1ccc(C(=O)C(c2c[nH]c3ccccc23)c2c[nH]c3ccccc23)cc1`: the growth with SR leukemia is -6.82% (active); in the experiment with RPMI-8226 leukemia, -2.33% (active); with OVCAR-8 ovarian it was 44.2%; with OVCAR-5 ovarian, 46.7%; with OVCAR-4 ovarian, 43.7%; in the experiment on SK-OV-3 ovarian, 94%. For the same compound, the growth with IGROV1 ovarian is 35.8%; in the experiment on OVCAR-3 ovarian, 29.2%; with HS 578T breast, 83.2%; with NCI/ADR-RES ovarian it was 24.8%; in the experiment on T-47D breast, 45.7%; with BT-549 breast, 69.1%. Besides, the growth is 19.4% with MDA-MB-435 melanoma; 0.879% (active) in the experiment on SW-620 colon; 9.47% (active) in the experiment on MCF7 breast; -62.3% (active) in the experiment with HCT-116 colon; 4.87% (active) in the experiment with HCC-2998 colon; 26.1% in the experiment on KM12 colon. Besides, the growth in the experiment on MDA-MB-468 breast was 26%.

For `Cn1cc(NC(=O)c2cc(NC(=O)c3ccc(C#Cc4ccccc4)cc3)cn2C)cc1C(=O)NCCCN1CCOCC1`, the growth in the experiment with SR leukemia was -34.3% (active); with RPMI-8226 leukemia, -42.6% (active); in the experiment with OVCAR-8 ovarian, 38.9%; in the experiment with OVCAR-5 ovarian, 83.2%; with OVCAR-4 ovarian it was 63%; with SK-OV-3 ovarian, 83.2%. In addition, the growth with IGROV1 ovarian was 66.8%; in the experiment with OVCAR-3 ovarian, 46%; in the experiment on HS 578T breast it was 95.9%; in the experiment with NCI/ADR-RES ovarian, 90%; in the experiment with T-47D breast, 22.2%; in the experiment on BT-549 breast, 73.5%. For the same compound, the growth with MDA-MB-435 melanoma was -56.6% (active); with SW-620 colon, -44.3% (active); in the experiment with MCF7 breast, -93.1% (active); in the experiment with HCT-116 colon, -87.3% (active); in the experiment with HCC-2998 colon it was -56% (active); in the experiment on KM12 colon it was 3.14% (active). Moreover, the growth in the experiment on MDA-MB-468 breast was -69.7% (active).

In the case of `COC(=O)/C=C/c1cccc2c1C(=O)NC(C)(c1cc3ccccc3oc1=O)N2` (configuration not stated), the growth was 58.7% in the experiment on SR leukemia; 82.6% in the experiment on RPMI-8226 leukemia; 66.9% in the experiment on OVCAR-8 ovarian; 77.6% with OVCAR-5 ovarian; 70% with OVCAR-4 ovarian; 41.7% in the experiment with SK-OV-3 ovarian. In addition, the growth in the experiment with IGROV1 ovarian was 32%; in the experiment with OVCAR-3 ovarian, 74.1%; in the experiment with HS 578T breast it was 72%; in the experiment on NCI/ADR-RES ovarian it was 80.1%; in the experiment with T-47D breast, 51.4%; in the experiment with BT-549 breast it was 58.2%. The growth with MDA-MB-435 melanoma is 78.2%; in the experiment with SW-620 colon, 72.2%; in the experiment on MCF7 breast, 82.2%; in the experiment on HCT-116 colon it was 44.6%; in the experiment on HCC-2998 colon, 74.4%; in the experiment on KM12 colon, 68.8%. The growth in the experiment on MDA-MB-468 breast was 64.7%.
